# Hits are enriched below; roughly 4% of the tested compounds scored in any of these assays.
# OvCa metastasis: Primary qHTS assay for Inhibitors of ovarian cancer metastasis using an organotypic tumor microenvironment (TME) model | AID 1963576, 2024 | Potency, µM (top dose mostly 45.8 µM), without a hit: top-dose activity change, negative = inhibition, usual class: inhibitors | SKOV3ip1-GFP adhesion/invasion on 3D omental model, fluorescence | 0.1% of 46,000 active;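 note: potency is the fitted concentration of half-maximal effect; plate controls were DMSO wells for no effect and tomatine positive control wells for full effect; nearly all actives have a fitted effect of over 65% in size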
#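 Adhesion/invasion was scored as fixed GFP-labeled SKOV3ip1 cell counts (488/509 nm), normalized to DMSO and tomatine controls. Cancer cells in serum-free medium, with four compound doses (0.36-46 umol/L), sat 2 hr at RT then 16 hr at 37 C on a 48 hr fibroblast/mesothelial/ECM culture.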
# DRV1 agonist: qHTS for Agonists of Human Resolvin D1 Receptor DRV1; Probable G-protein coupled receptor 32 (Homo sapiens), O75388; CHO-K1 GPR32 beta-arrestin PathHunter luminescence, 90 min; zero percent set by DMSO-only wells; activation, % at 76.9 µM; 2.5% of 48,000 active;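 active = activation of at least 60% and not above a set upper limit, about 1 call in 100 departs from these limits; inconclusive = activation of 40% to 60%, or above that upper limit; inactive = activation under 40%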; note: 0% is about no effect
#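 CHO-K1 cells stably expressing ProLink-tagged GPR32 and Enzyme Activator-tagged beta-arrestin were seeded at 2,500 cells/well overnight, exposed to compounds for 90 min at 37 °C, then read by beta-Gal complementation chemiluminescence after 1 h detection reagent.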
# NTMT1 inhibitor: Primary qHTS for Inhibitors of N-terminal methyltransferase 1 (NTMT1): MTaseGlo Assay. N-terminal Xaa-Pro-Lys N-methyltransferase 1 (Homo sapiens), Q9BV86. NTMT1 MTase-Glo SAH luminescence, purified enzyme. Potency, µM (titrated, usually from 114 µM), without a hit: top-dose activity change, negative = inhibition, hits mostly inhibitors. 2.5% of 59,000 active;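 note: potency is the fitted concentration of half-maximal effect; plate controls were DMSO vehicle for no effect and no enzyme for full effect; nearly all actives have a fitted effect of over 65% in size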
# p53null 32C tox: qHTS Screen for Compounds that Selectively Target Cancer Cells with p53 Mutations: Cytotoxicity of p53 Null Cells at the Permissive Temperature; H1299-neo p53 null cells, ATP luminescence, 24 h, 32C; Potency, µM (titrated, usually from 46.1 µM), inactives show at the highest dose activity change, negative = cytotoxicity, hits mostly cytotoxic; 0.62% of 55,000 active; AID 903, 2007;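 note: potency is the fitted concentration of half-maximal effect; 0% = DMSO only and -100% = full killing by 100 µM tamoxifen; nearly all actives have a fitted effect of over 55% in size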
#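 H1299-neo (p53 null) cells, 600/well, treated 24 h at 32C with compound up to 46 uM; ATPlite luminescence viability, normalized to DMSO and 100 uM tamoxifen; AC50 by Hill fit.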
# p53null 39C tox: qHTS Screen for Compounds that Selectively Target Cancer Cells with p53 Mutations: Cytotoxicity of p53 Null Cells at the Nonpermissive Temperature | Potency, µM (doses to about 46.1 µM), for the others: at the highest dose activity, negative = cell killing, most hits filed as cytotoxic | H1299 p53-null (neo) cells, 39C, ATPlite viability, 24 h | 0.97% of 55,000 active | AID 904, 2007;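 note: potency is the fitted concentration of half-maximal effect; 0% = DMSO only and -100% = full killing by 100 µM tamoxifen; nearly all actives have a fitted effect of over 50% in size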
#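 Temperature-shift cytotoxicity format: compound titrations on p53-null or A138V-expressing H1299 cells held 24 hr at 39C, cell ATP then measured, AC50 from Hill model.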
# GALC G270D act: A Novel Cell-Based Assay to Identify Small Molecules for B -Galactocerebrosidase; 0.1% of 45,000 active; 145M-Twi-hGALC-G270D cells (Twitcher mouse brain line with human GALC G270D), HMU-beta-Gal fluorescence, 48 h; P54803; AID 1159614, 2016; Potency, µM (top dose mostly 57.5 µM), most hits filed as activators; note: potency is the fitted concentration of half-maximal effect; 0% is about no effect; nearly all actives have a fitted effect of over 65% in size
# Target sequence (P54803 whole entry G286D): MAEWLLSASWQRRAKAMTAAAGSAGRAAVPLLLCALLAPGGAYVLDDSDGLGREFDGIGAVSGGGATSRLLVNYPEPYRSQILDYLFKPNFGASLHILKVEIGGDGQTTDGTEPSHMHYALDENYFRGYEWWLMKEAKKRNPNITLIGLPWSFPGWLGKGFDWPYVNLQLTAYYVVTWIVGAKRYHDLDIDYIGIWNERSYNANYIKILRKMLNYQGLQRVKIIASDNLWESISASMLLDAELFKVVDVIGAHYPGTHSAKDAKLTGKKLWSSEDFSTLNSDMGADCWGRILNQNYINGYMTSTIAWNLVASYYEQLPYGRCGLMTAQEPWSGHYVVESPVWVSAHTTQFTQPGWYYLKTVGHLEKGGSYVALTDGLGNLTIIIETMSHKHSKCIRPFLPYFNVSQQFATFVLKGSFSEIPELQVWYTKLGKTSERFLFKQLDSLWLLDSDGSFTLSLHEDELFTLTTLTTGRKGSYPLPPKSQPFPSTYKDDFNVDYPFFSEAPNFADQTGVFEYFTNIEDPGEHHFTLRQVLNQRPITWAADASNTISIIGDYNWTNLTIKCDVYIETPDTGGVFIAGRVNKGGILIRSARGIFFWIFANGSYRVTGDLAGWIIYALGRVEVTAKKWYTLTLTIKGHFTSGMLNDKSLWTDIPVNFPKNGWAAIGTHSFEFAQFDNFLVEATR
#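 Mutant human GALC (G270D), stably expressed in a Twitcher mouse brain cell line lacking endogenous GALC, is measured in live-treated cells via 6-hexadecanoylamino-4-methylumbelliferyl-β-galactoside hydrolysis (0.1 mM final, pH 5.2) with fluorescent detection.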
# * = called active by the depositor; i = inactive; ? = inconclusive; · = no result shown; ! = not active in a repeat; [ ] = remark or other dose. Unless noted, calls come from the whole dose curve; as a rule, active = well fitted curve in the direction sought with a large enough effect; inconclusive = small, poorly fitted or top-dose-only effect, or another doubt; inactive = no such curve, though single readings can be large; an effect the other way counts as inactive or inconclusive.
SMILES,OvCa metastasis,DRV1 agonist,NTMT1 inhibitor,p53null 32C tox,p53null 39C tox,GALC G270D act
Cc1cc2ncc(-c3ccccc3)nc2cc1C,·,·,44.7µM*,·,·,·
NC(=O)c1ccccc1N/C=C/C(=O)c1cccs1,·,·,·,12.6µM*,11.2µM*,·
CCC(C)NC(=O)c1cc(Sc2cccc(Cl)c2)nc2ccccc12 (stereo unspecified),3.4%,20.3,6.3%,-11.8%,?,i
COc1ccc(NC(=O)Nc2cc(-c3cn4cccnc4n3)ccc2C)cc1,i,18.2,12.1%,8.1%,-11.9%,i
Cc1cccc(-c2nnn3c2nc(NCCc2ccc(S(N)(=O)=O)cc2)c2ccccc23)c1,i,-29.1,?,?,-23.2%,i
C[C@]1(CO)CCC[C@]2(C)C3=C(CCC12)COC3 (stereo partly specified),·,·,-14.3%[57.5 µM],·,·,·
CCN(CC)CCOc1ccc(Cc2ccccc2)cc1,-5.9%,6.9,31.6µM*!,·,·,i
Cc1cc(Cl)ccc1OCC(=O)N1CCC(c2nc3ccccc3s2)CC1,i,?,1.0%,53.3%,14.7%,i
Cc1ccc(C(=O)Nc2noc3ccccc23)cc1,·,·,25.1µM*,·,·,·
CC(C)CC(=O)O[C@@H]1OC=C(CO[C@@H]2O[C@H](CO[C@@H]3O[C@H](CO)[C@@H](O)[C@H](O)[C@H]3O)[C@@H](O)[C@H](O)[C@H]2O)[C@H]2C[C@H](O)[C@@H](CO)[C@@H]12,·,·,5.3%[12.6 µM],·,·,·
Cc1ccc(S(=O)(=O)NCCc2csc3nc(-c4ccccc4F)nn23)cc1C,1.3%,105.1*,9.9%,3.0%,15.5%,i
Cc1ccc(Nc2nc(-c3ccncc3)nc3ccccc23)cc1F,·,·,-4.5%,·,·,·
Cc1ccc2sc(-c3ccc(N)cc3)nc2c1,3.7%,-19.9,?,2µM*,1.58µM*,i
C=C1CC23CC1CCC2C12OC(=O)C(C)(CCC1O)C2C3C(=O)O (stereo unspecified),·,·,8.3%[29.8 µM],·,·,·
CCCCN(CC)C(=O)c1cc2c(=O)n3cccc(C)c3nc2s1,-6.0%,?,-19.2%,0.1%,-10.4%,25.1µM*
CCOc1cccc(C(=O)Nc2ccc3oc(-c4cccnc4)nc3c2)c1,15.4%,106.6*,?,-16.5%,-13.7%,i
CC(C)Oc1ccc(C(=O)N2CCN(CCc3ccccn3)CC2)cc1,5.7%,26.8,16.3%,-2.1%,-15.1%,i
Cc1ccc(CNC(=O)c2cccc(NC(=O)N3CCSc4ncccc43)c2)cc1,16.9%,92.2*,-22.2%,1.6%,14.4%,i
COc1cc(-c2cccc(O)c2)cc2c1OCO2,·,·,16.2%[57.5 µM],·,·,·
COc1cc2c(cc1O)CC[C@@H]1[C@@H]2CC[C@]2(C)[C@@H](O)CC[C@@H]12,·,-25.2,35.5µM*,·,·,·
CC(=O)Nc1sc2c(c1-c1cccnc1)CCNC2,·,·,21.6%,·,·,·
Cc1ccc(-n2ncc3c(N4CCN(c5ccc(F)cc5)CC4)ncnc32)cc1,-7.9%,20.4,-3.1%,-5.9%,-5.4%,i
Brc1cnc2nc(SCc3ccccn3)[nH]c2c1,·,·,-1.6%,·,·,·
Cc1onc(-c2ccc(F)cc2)c1COc1ccc(C(=O)N2CCS(=O)(=O)CC2)cn1,·,·,-9.8%,·,·,·
Cc1cccc(OC(=O)c2cc(-c3ccc(C)c(C)c3)on2)c1,i,-22.9,-1.2%,-25.9%,?,i
SMILES,OvCa metastasis,DRV1 agonist,NTMT1 inhibitor,p53null 32C tox,p53null 39C tox,GALC G270D act
Cc1ccc(-c2nc3scc(CCNS(=O)(=O)c4ccc(F)c(C)c4)n3n2)cc1,i,20.1,4.8%,1.4%,20.0%,i
Cc1cc2oc(=O)c(CC(=O)O)c(C)c2c2occ(-c3ccc(F)cc3)c12,4.4%,-3.2,39.8µM*,-8.7%,-6.1%,i
COc1ccc(C(=O)Nc2noc3ccccc23)cc1,-1.7%,-14.6,11.2µM*,3.16µM*,6.31µM*,i
COc1ccc(C(=O)NCCn2cc(SCC(=O)Nc3ccc4c(c3)OCCO4)c3ccccc32)cc1OC,3.2%,34.2,-18.7%,·,·,i
CC(=O)Nc1ccc(CNc2ncnc3ccc(-c4c(C)noc4C)cc23)cc1,·,·,-0.2%[57.5 µM],·,·,·
CCC(=O)N1CCc2cc(Br)cc(S(=O)(=O)N3CCCC(C(=O)N(C)c4ccc(Br)cc4)C3)c21 (stereo unspecified),-2.8%,-4.7,89.1µM*,26.6%,10.6%,i
CN(C)CCCN1c2ccccc2Sc2ccc(C(F)(F)F)cc21,·,-15.4,?,·,·,i
CCn1c(=O)cc(OCC(=O)Nc2cc(OC)c(OC)c(OC)c2)c2ccccc21,-4.6%,89.5*,7.9%,1.6%,-23.9%,i

# Compound activity as filed in PubChem BioAssay.
